FAS-TE inh: FAS thioesterase domain inhibitors, primary screen, biochemical, fluorescence intensity, uHTS | Fatty acid synthase (Homo sapiens), P49327 | recombinant FAS-TE, OMFH fluorogenic substrate, fluorescence endpoint | inhibition, % at 15 µM | 360,000 compounds, 0.67% hits | AID 602261, 2012;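 active means compounds whose normalised, plate-corrected inhibition of enzyme fluorescence in the single-dose primary screen is 50% or more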;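 further: 0% = DMSO with enzyme and 100% = substrate without enzyme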
Target sequence (P49327 whole entry, looked up, the tested form may be a part): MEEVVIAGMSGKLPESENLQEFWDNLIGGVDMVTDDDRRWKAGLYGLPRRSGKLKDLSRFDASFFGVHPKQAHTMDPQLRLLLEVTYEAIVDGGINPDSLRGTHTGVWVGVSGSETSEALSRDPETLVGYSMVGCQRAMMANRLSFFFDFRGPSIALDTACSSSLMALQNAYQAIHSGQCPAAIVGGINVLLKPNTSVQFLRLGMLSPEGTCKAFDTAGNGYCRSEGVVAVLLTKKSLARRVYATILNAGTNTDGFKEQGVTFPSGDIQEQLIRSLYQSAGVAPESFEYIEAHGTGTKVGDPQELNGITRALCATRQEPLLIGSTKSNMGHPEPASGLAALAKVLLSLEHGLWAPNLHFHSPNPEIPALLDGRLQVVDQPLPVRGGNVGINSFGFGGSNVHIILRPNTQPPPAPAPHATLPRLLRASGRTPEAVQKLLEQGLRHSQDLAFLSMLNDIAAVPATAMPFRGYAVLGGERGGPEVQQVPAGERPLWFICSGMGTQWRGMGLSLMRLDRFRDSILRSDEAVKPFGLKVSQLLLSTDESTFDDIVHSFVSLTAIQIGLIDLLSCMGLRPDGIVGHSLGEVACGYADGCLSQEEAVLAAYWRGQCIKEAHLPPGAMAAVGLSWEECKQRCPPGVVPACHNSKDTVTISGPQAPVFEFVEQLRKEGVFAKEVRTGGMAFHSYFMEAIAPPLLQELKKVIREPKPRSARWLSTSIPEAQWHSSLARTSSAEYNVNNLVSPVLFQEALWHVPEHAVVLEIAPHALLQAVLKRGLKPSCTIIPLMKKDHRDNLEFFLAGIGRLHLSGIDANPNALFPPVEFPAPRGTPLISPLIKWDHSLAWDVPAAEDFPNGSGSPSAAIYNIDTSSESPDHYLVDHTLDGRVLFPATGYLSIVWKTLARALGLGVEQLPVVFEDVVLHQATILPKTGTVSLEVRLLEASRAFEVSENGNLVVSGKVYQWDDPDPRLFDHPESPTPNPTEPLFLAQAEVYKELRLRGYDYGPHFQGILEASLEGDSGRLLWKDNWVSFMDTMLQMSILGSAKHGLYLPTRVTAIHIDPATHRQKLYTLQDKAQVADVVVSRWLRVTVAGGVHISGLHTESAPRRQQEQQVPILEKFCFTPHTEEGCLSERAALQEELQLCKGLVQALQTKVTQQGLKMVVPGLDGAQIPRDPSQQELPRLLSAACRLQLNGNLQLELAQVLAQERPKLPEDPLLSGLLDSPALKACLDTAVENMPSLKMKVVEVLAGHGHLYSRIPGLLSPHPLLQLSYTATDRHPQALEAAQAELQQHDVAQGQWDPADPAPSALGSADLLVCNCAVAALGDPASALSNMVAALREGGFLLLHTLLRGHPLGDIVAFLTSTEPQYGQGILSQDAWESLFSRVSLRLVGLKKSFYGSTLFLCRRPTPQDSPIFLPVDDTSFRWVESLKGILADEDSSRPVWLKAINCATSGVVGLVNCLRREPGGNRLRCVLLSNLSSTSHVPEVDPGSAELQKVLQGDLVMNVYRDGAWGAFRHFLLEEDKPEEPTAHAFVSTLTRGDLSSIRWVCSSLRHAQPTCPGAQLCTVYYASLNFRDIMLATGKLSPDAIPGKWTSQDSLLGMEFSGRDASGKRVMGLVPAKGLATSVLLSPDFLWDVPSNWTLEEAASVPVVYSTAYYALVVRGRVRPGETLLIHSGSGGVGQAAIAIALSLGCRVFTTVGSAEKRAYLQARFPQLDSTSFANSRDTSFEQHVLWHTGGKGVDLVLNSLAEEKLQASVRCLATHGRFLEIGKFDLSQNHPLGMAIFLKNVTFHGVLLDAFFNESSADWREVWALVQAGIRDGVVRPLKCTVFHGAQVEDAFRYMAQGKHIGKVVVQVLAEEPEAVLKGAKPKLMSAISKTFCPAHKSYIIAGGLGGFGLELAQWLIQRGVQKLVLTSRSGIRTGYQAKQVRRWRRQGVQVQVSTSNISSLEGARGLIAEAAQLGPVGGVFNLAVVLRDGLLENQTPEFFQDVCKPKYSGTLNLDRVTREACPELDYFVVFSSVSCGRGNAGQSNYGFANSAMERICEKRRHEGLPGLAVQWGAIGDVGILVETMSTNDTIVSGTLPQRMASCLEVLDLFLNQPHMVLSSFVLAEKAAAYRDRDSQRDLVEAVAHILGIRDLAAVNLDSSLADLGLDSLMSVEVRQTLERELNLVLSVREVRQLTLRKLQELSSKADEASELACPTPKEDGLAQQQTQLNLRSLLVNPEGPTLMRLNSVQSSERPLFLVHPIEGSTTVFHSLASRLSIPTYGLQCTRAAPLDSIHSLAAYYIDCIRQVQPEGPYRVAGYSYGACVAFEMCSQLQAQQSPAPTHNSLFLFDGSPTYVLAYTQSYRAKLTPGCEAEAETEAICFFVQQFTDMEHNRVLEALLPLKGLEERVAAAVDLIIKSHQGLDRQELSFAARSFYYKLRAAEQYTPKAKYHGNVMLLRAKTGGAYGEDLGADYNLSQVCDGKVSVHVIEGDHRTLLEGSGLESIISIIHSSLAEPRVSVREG
ADAM10 inh: human ADAM10 inhibitors, primary screen, biochemical, QFRET, HTS; Disintegrin and metalloproteinase domain-containing protein 10 (Homo sapiens), O14672; recombinant ADAM10, EDANS/DABCYL FRET peptide cleavage, 3 h; inhibition, % at 7 µM; 370,000 compounds, 0.62% hits; AID 720582, 2013;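 active means inhibition above a per-campaign cutoff equal to the mean of compounds falling between control-based bounds plus 3 SD, cut at about 20% in these data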;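 further: 0% = DMSO wells while the 100% control is not disclosed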
ADAM17 inh: ADAM17 inhibitors, primary screen, biochemical, QFRET; recombinant ADAM17, EDANS/DABCYL FRET peptide cleavage; 370,000 compounds, 0.83% hits; AID 720648, 2013; inhibition, % at 6.95 µM; Disintegrin and metalloproteinase domain-containing protein 17 (Homo sapiens), P78536;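 active means inhibition above the mean of compounds lying between control limits plus 3 SD, set per campaign, cut at about 8.5% in these data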;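 further: 0% = DMSO-only wells as the low control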
proKLK7 act: proKLK7 zymogen activators, primary screen, biochemical, fluorescence intensity. Kallikrein-7 (Homo sapiens), P49862. purified proKLK7, EDANS-DABCYL substrate fluorescence; 100% is mature enzyme control, 0% vehicle. activation, % at 7 µM. 370,000 compounds, 0.9% hits;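 active means activation above the mean of all tested compounds plus 3 SD, computed per campaign excluding outliers beyond control limits, cut at about 13% in these data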
GRIN3A LBD mod: binders of NR3A ligand-binding domain, primary screen, biophysical, differential scanning fluorimetry, uHTS; Glutamate receptor ionotropic, NMDA 3A (GRIN3A) ligand-binding domain; NR3A LBD differential scanning fluorimetry, Tm shift; 0% = protein alone, 100% = glycine-bound protein; Tm shift relative to glycine control, % at 25 µM; 340,000 compounds, 2.5% hits; AID 1259313, 2017;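 active means melting temperature shift of at least 10% of the positive control shift, at one fixed dose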
FAS-TE inh conf: FAS thioesterase domain inhibitors, confirmation, biochemical, fluorescence intensity, single concentration. shares compounds with FAS-TE inh. recombinant FAS-TE, OMFH fluorogenic substrate. inhibition, % at 15 µM. 2,300 compounds, 45% hits;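 active means compounds inhibiting the enzyme by at least 50% at 15 µM in any one of the replicates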;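 further: 0% = enzyme with DMSO only and 100% = wells lacking enzyme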
Numbers without * were called inactive. Sampled rows, rich in hits. Any-hit rate of the full collection: about 4.6%.

How did Cc1cc2c(c(=O)o1)[C@@]1(C(=O)N(C)c3ccccc31)C1=C(CCCC1=O)O2 do in these assays?
ADAM10 inh: -2; ADAM17 inh: -3; proKLK7 act: 1

How did CC(C)(C)S(=O)(=O)N1Cc2cc(CO)ccc2[C@H]1CCO do in these assays?
ADAM10 inh: -9; ADAM17 inh: -4; proKLK7 act: 1

How did Cc1ccc(S(=O)(=O)N2C[C@H]3C(=O)C[C@@H]4C(=O)N(c5ccccc5)C(=O)[C@@H]4[C@@H]3C[C@H]2c2cccs2)cc1 do in these assays?
FAS-TE inh: 70*; ADAM10 inh: 1; ADAM17 inh: -2; proKLK7 act: 0; FAS-TE inh conf: 46

Results for O=C(Nc1ccc(Cl)c(Cl)c1)C1CCN(c2nnc(-n3cccc3)s2)CC1 ?
ADAM10 inh: 14; ADAM17 inh: 8; proKLK7 act: 1

Results for Cc1ccc(S(=O)(=O)N(C)C)cc1-n1c(SCC(=O)Nc2ccc(F)c(F)c2F)nc2ccccc2c1=O ?
FAS-TE inh: 68*; ADAM10 inh: 15; ADAM17 inh: 7; proKLK7 act: 1; GRIN3A LBD mod: -3; FAS-TE inh conf: 38

What do the screens show for `COc1ccc([C@@H]2[C@@H]3C(=O)N(C(C)(C)C)C(=O)[C@@H]3[C@]3(Cc4ccc(Cl)cc4)C(=O)N(c4ccc(C)cc4)C(=O)N23)cc1`?
FAS-TE inh: 92*; ADAM10 inh: 5; ADAM17 inh: 0; proKLK7 act: 0; GRIN3A LBD mod: -4; FAS-TE inh conf: 39

What do the screens show for `COC(=O)Cc1nnn2c1[C@H](C)[C@@H](OC)c1ccccc1-2`?
ADAM10 inh: -4; ADAM17 inh: -3; proKLK7 act: 0

Results for CO/N=C/c1ccc(Sc2ccc(C)cc2)c([N+](=O)[O-])c1 ?
FAS-TE inh: 26; ADAM10 inh: 0; ADAM17 inh: 5; proKLK7 act: 0; GRIN3A LBD mod: -1

What do the screens show for `COc1cccc(-c2cnc3c(NC=O)cc(-c4ccc(S(C)(=O)=O)cc4)cn23)c1`?
FAS-TE inh: 55*; ADAM10 inh: -32; ADAM17 inh: -7; proKLK7 act: -3; FAS-TE inh conf: 56*

What do the screens show for `CCOC1=C2[C@@H](CN(S(=O)(=O)c3ccc(C)cc3)[C@H]2c2ccccc2)[C@H]2C(=O)N(Cc3ccccc3)C(=O)[C@H]2C1`?
FAS-TE inh: 76*; ADAM10 inh: -3; ADAM17 inh: -1; proKLK7 act: 1; FAS-TE inh conf: 19

Results for COc1ccc(C(=O)NCC(=O)OCc2ccc([N+](=O)[O-])cc2)cc1 ?
FAS-TE inh: 52*; ADAM10 inh: 6; ADAM17 inh: 1; proKLK7 act: 0; GRIN3A LBD mod: -1; FAS-TE inh conf: 27

What do the screens show for `O=[N+]([O-])c1c(Nc2ccccn2)cc(Cl)c2nonc12`?
FAS-TE inh: 62*; ADAM10 inh: -12; ADAM17 inh: -3; proKLK7 act: -4; GRIN3A LBD mod: -3; FAS-TE inh conf: 31

What do the screens show for `CCOc1ccccc1N1CCN(C(=S)NC(=O)C23CC4CC(CC(C4)C2)C3)CC1`?
FAS-TE inh: 51*; ADAM10 inh: -6; ADAM17 inh: 0; proKLK7 act: -1; GRIN3A LBD mod: 0; FAS-TE inh conf: 15

How did COc1ccc(/C=N/NC(=O)c2ccc(CN3c4cccc5cccc(c45)S3(=O)=O)cc2)cc1 do in these assays?
FAS-TE inh: 79*; ADAM10 inh: -306; ADAM17 inh: -66; proKLK7 act: -27; GRIN3A LBD mod: 22*; FAS-TE inh conf: 10

Results for O=C(Nc1cccc(NC(=O)c2cccs2)c1)c1ccc([N+](=O)[O-])o1 ?
FAS-TE inh: 26; ADAM10 inh: 1; ADAM17 inh: 0; proKLK7 act: 0; GRIN3A LBD mod: 8

How did CC(c1ccccc1)n1cc(C(=O)N2CCCC2)nn1 (centres undefined) do in these assays?
ADAM10 inh: -1; ADAM17 inh: 0; proKLK7 act: 0

Results for Cc1ccc(C(=O)NCC(=O)OCc2nnc(-c3ccc([N+](=O)[O-])cc3)o2)cc1 ?
FAS-TE inh: 68*; ADAM10 inh: -7; ADAM17 inh: 0; proKLK7 act: 1; FAS-TE inh conf: 53*

Results for COc1cccc(C2CC(c3ccc(Br)cc3)=NN2C(=O)c2ccncc2)c1OC (centres undefined) ?
FAS-TE inh: 17; ADAM10 inh: -12; ADAM17 inh: -1; proKLK7 act: 1; GRIN3A LBD mod: -2

How did COc1ccc(NC(=O)C(=O)NCCC2CCCCN2S(=O)(=O)c2ccc(F)cc2)cc1 (centres undefined) do in these assays?
FAS-TE inh: 19; ADAM10 inh: -6; ADAM17 inh: -2; proKLK7 act: 0; GRIN3A LBD mod: 1

What do the screens show for `Cc1ccc(N2CC(C)Cn3c2nc2c3c(=O)n(CC(=O)OCc3ccccc3)c(=O)n2C)cc1C` (centres undefined)?
FAS-TE inh: 54*; ADAM10 inh: -6; ADAM17 inh: -2; proKLK7 act: 0; GRIN3A LBD mod: -3; FAS-TE inh conf: 5

How did C=CCNC(=O)CN(C(=O)Cc1ccc(Cl)nc1)c1cccc(Br)c1 do in these assays?
ADAM10 inh: -3; ADAM17 inh: -2; proKLK7 act: 0

What do the screens show for `Cc1cc(C)nc(NS(=O)(=O)c2ccc(NC(=O)C3(c4ccc([N+](=O)[O-])cc4)CCCC3)cc2)n1`?
FAS-TE inh: -2; ADAM10 inh: 0; ADAM17 inh: 0; proKLK7 act: 0; GRIN3A LBD mod: -2

How did CC(COc1ccc(C#N)c(F)c1)CN1CCC(C(O)(c2ccccc2)c2ccccc2)CC1 (centres undefined) do in these assays?
ADAM10 inh: 2; ADAM17 inh: 2; proKLK7 act: 0

How did CC(CCN1CCC(C(O)(c2ccccc2)c2ccccc2)CC1)Oc1cc(F)cc(F)c1 (centres undefined) do in these assays?
ADAM10 inh: -4; ADAM17 inh: -1; proKLK7 act: 0

How did Cc1ccc(C(NC(=O)/C=C\c2ccc3c(c2)OCO3)C(=O)Nc2ccc3c(c2)OCO3)cc1 (centres undefined) do in these assays?
FAS-TE inh: 55*; ADAM10 inh: -2; ADAM17 inh: -4; proKLK7 act: -1; GRIN3A LBD mod: -5; FAS-TE inh conf: 22

Results for COc1ccc(C)cc1NC(=O)CSc1nnc(-c2n[nH]c3c2CCC3)n1N ?
ADAM10 inh: -5; ADAM17 inh: -3; proKLK7 act: 0

Bioassay records from PubChem BioAssay.
